# Results filed as inconclusive are left out. The source made the active and inactive calls. Calls follow the shape of the dose curve; as a rule, active = well fitted curve in the direction sought with a large enough effect in the signal ratio; inconclusive = small, poorly fitted or top-dose-only effect, or effect the other way, or a change in a side signal; inactive = no such curve, though single readings can be large or run the other way; the % refers to the signal ratio.
# Target: Lutropin-choriogonadotropic hormone receptor (Homo sapiens) (UniProt P22888)
# Sequence (P22888 whole entry, looked up): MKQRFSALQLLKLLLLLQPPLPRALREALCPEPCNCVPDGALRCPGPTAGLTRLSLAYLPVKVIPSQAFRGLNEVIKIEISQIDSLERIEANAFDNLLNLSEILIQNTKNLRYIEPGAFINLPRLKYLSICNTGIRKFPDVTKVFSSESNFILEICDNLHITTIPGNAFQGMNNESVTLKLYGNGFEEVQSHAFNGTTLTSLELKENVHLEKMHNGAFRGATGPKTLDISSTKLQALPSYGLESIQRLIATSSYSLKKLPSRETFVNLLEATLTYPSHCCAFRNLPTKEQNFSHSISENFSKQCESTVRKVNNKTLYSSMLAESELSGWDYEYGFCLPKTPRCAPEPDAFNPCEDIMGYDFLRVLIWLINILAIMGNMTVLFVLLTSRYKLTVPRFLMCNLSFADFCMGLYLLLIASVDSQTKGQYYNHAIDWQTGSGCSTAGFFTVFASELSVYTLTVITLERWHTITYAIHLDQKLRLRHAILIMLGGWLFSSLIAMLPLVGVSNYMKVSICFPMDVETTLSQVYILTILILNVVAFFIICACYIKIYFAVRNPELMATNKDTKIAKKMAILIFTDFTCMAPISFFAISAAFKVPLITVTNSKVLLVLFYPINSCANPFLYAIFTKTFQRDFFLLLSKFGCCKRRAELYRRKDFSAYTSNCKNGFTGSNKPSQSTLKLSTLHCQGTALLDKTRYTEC
# Assay: Counterscreen for Agonists of Thyroid Stimulating Hormone Receptor: HTRF Activity in a Luteinizing Hormone Receptor Cell Line
# Conditions: HEK293-LHR cells, cAMP HTRF ratio, 30 min; series mostly up to 91.7 µM; activation (cAMP increase): at the top concentration
# Source text: NIH Chemical Genomics Center [NCGC] NIH Molecular Libraries Screening Centers Network [MLSCN] MLSCN Grant: 1 X01 MH080680-01 PI Name: Dr. Marvin Gershengorn, NIH NCGC Assay Overview: Confirmation of Thyroid Stimulating Hormone Receptor Agonists TSH is an alpha/beta heterodimeric glycoprotein hormone secreted from the anterior pituitary gland which belongs to the glycoprotein hormone family. The actions of TSH are mediated by a seven-transmembrane receptor, which upon TSH binding couples preferentially to the G-alpha (s) protein (Gs), resulting in activation of adenylate cyclase and increase in cyclic adenosine 3', 5' monophosphate (cAMP). The TSH receptor (THSR) is mainly expressed in thyroid follicular cells and regulates their growth and function. Recombinant TSH is used to activate TSHR in patients with thyroid cancer receiving thyroid hormone suppression therapy and to screen for residual tumor after surgery, but it is expensive and must be administered intramuscularly. An orally active small molecule TSHR agonist would serve as an invaluable research tool for studying TSHR pharmacology and physiology, and would have multiple advantages in therapeutic settings. However, no selective small molecule agonist of the TSH receptor exists, and no small molecule screen for TSHR agonists has ever been reported. In order to confirm specificity of the compounds to the TSHR, a confirmatory assay was conducted on a similar family member, the Luteinizing Hormone (LH) receptor, transfected into a HEK 293 cell line, using an orthogonal detection technology to measure cAMP stimulation: antibody-based Homogeneous Time Resolved Fluorescence (HTRF).
# NCGC Assay Protocol Summary: Homogeneous Time Resolved Fluorescence (HTRF) cAMP Assay. HEK 293 cells stably transfected with a vector containing the LH receptor and maintained under hygromycin selection were obtained from the laboratory of Dr. Marvin Gershengorn. Compounds were assayed using a HTRF cAMP detection kit (Cisbio) on the LH receptor transfected cell line. Briefly, 750 cells were plated in 2.5 ul/well of complete media (DMEM containing 10 % FCS, and 100 uM RO 20-1724) in 1536 well solid bottom white plates and 23 nl/well compound in DMSO solution or controls was added. Following 30 minute incubation at room temperature, 2.5 ul/well of labeled d2 cAMP and 2.5 ul/well of anti-cAMP antibody (both diluted 1:20 in lysis buffer) were added to each well using a flying reagent dispenser (Aurora Discovery, San Diego) . Plates were measured using the Envision plate reader (PerkinElmer, Boston, MA) with excitation at 330 nm and emissions of 615 nm and 660 nm. Keywords: Luteinizing hormone LH, Thyroid-stimulating hormone TSH, TSHR, TSHR agonist, quantitative high throughput screening, qHTS, HTS, probe identification, CNG, cAMP, cyclic nucleotide gated ion channel PubChem
row,Structure (SMILES),activation (cAMP increase)
1,NC(=O)c1nsc(C(=O)N(CC(=O)NCc2ccc3c(c2)OCO3)C2CCCC2)c1N,2.94% (inactive)
2,O=C1CC(c2ccccc2)CC2=C1C(c1ccco1)n1nc(C(F)(F)F)nc1N2 (configuration not stated),3.49% (inactive)
3,Cc1nn(-c2ccccc2)c(N2CCCC2)c1/C=N/n1cnc2scc(-c3ccccc3)c2c1=O,2.52% (inactive)
4,COc1ccc(C2Nc3ccccc3C(=O)N2Cc2ccco2)cc1COc1ccc([N+](=O)[O-])cc1 (configuration not stated),1.81% (inactive)
5,COc1ccc(C(=O)N(Cc2ccco2)Cc2cccs2)c(O)c1,2.94% (inactive)
6,NC(=O)c1nsc(C(=O)N(CC(=O)NC2CCCC2)Cc2ccc3c(c2)OCO3)c1N,3.37% (inactive)
7,O=C1C2C3CCCC3=C3CCCC3C2C(=O)N1c1ccc(Cl)cc1 (configuration not stated),2.44% (inactive)
8,NC(=O)c1nsc(C(=O)N(CC(=O)NCc2ccc3c(c2)OCO3)C2CCCCC2)c1N,1.56% (inactive)
9,O=C(COC(=O)C12CC3CC(CC(C3)C1)C2)NCc1ccco1,2.36% (inactive)
10,COc1ccc(C2Nc3cccc(O)c3C(=O)N2Cc2ccccc2)cc1COc1ccc(NC(C)=O)cc1 (configuration not stated),3.62% (inactive)
11,O=C(COC(=O)C12CC3CC(CC(C3)C1)C2)NCC1CCCO1 (configuration not stated),3.45% (inactive)
12,O=C(COC(=O)C12CC3CC(CC(Br)(C3)C1)C2)NCc1ccco1,4.71% (inactive)
13,O=c1c2c(-c3ccccc3)csc2ncn1/N=C/c1cn(-c2ccccc2)nc1-c1cccs1,1.85% (inactive)
14,CC(NC(=O)COC(=O)c1ccco1)C12CC3CC(CC(C3)C1)C2 (configuration not stated),3.79% (inactive)
15,O=C1C2C3CCCC3=C3CCCC3C2C(=O)N1c1ccccc1Cl (configuration not stated),1.18% (inactive)
16,COc1ccc(C2Nc3ccccc3C(=O)N2Cc2ccco2)cc1COc1c(C)cccc1C (configuration not stated),2.23% (inactive)
17,CCn1c(=O)c(C(=O)CN2CCCc3ccccc32)c(N)n(Cc2ccccc2)c1=O,2.69% (inactive)
18,O=C(COC(=O)C12CC3CC(CC(Cl)(C3)C1)C2)NCc1ccco1,4.42% (inactive)
19,Cc1sc2ncn(/N=C/c3cn(-c4ccccc4)nc3-c3ccccc3)c(=O)c2c1C,2.31% (inactive)
20,COc1cc(OC)cc(C(=O)N(Cc2ccco2)Cc2cccs2)c1,1.68% (inactive)
21,O=C1C2C3CCCC3=C3CCCC3C2C(=O)N1c1ccc(F)cc1 (configuration not stated),0.715% (inactive)
22,COc1ccc(C2Nc3ccccc3C(=O)N2Cc2ccco2)cc1COc1ccc(NC(C)=O)cc1 (configuration not stated),3.62% (inactive)
23,COc1ccc(C(=O)N(Cc2ccco2)Cc2cccs2)cc1,3.2% (inactive)
24,O=C1C2C3CCCC3=C3CCCC3C2C(=O)N1c1cccc(Cl)c1 (configuration not stated),1.77% (inactive)
25,O=C(COC(=O)C12CC3CC(CC(O)(C3)C1)C2)NCc1ccco1,1.68% (inactive)
26,COc1cc(OC)c(C(=O)N(Cc2ccco2)Cc2cccs2)cc1OC,1.72% (inactive)
27,O=C1CC(c2ccco2)CC2=C1C(c1ccccc1)n1nc(C(F)(F)F)nc1N2 (configuration not stated),2.99% (inactive)
